# Measured values as given in PubChem BioAssay (Tox21).
# Inconclusive results are not listed. Unmarked numbers belong to inactive results. Activity calls are given as the source filed them. The call rests on the fitted dose curve; in most records, active means well fitted cell-killing curve with a large enough effect in the repeat runs; inconclusive means weak or mixed curves, or effect the other way; inactive means flat fitted curve, though single readings scatter.
# Assay: cAMP Responsive Elements (CRE) small molecule agonists, cell-based qHTS assay: qHTS cell viability counter screen (AID 2060914);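 further: viability read after 3 h of compound exposure; nearly all actives have a fitted effect of over 50% in size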
# Settings: CRE-bla HEK293T viability, CellTiter-Glo luminescence, 5 h; series mostly up to 92.4 µM; activity change, negative = cytotoxicity: at the top concentration
# Outline: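 CRE-bla HEK 293T cells, plated 18 h at 37 °C, were exposed to compounds for 3 h at 37 °C/5% CO2. Viability was then measured in the same wells by CellTiter-Glo luminescence after 30 min at room temperature.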
# On the % scale 0 is the no-effect control and ±100 the full control effect; potency means the concentration at half of the fitted maximal effect.
SMILES,"activity change, negative = cytotoxicity",Potency
FC(F)(F)C(F)(F)C(F)(F)C(F)(F)CCI,-0.634% [at 42.5 µM],
O=S(O)(O)=S,9.38% [at 8.39 µM],
c1ccc2c(c1)Cc1ccccc1-2,,inactive
S=C(NC1CCCCC1)NC1CCCCC1,,inactive
CCCc1ccccc1,1.66%,
CC(=O)OCC(=O)Nc1cc(C#N)cc(NC(=O)COC(C)=O)c1Cl,3.43% [at 42.5 µM],
CC1(C)CCC[C@]2(C)[C@H]3CCO[C@]3(C)CC[C@@H]12,0.121%,
COC(C)COC(C)COC(C)CO (stereo unspecified),,inactive
CC(=O)S[C@H](C(=O)N[C@H]1Cc2ccccc2[C@H]2CCC[C@@H](C(=O)O)N2C1=O)C(C)C,-8.35%,
NC(=O)n1c(O)c(C(=O)c2cccs2)c2cc(Cl)ccc21,-6.91% [at 42.5 µM],
CC(C)(C)C(=O)C1C(=O)c2ccccc2C1=O,,inactive
NC(CS)C(=O)O (stereo unspecified),2.9% [at 42.5 µM],
CC1=CCC(=C(C)C)CC1,3.88%,
CO/N=C(/C(=O)N[C@@H]1C(=O)N2C(C(=O)O)=C(COC(N)=O)CS[C@H]12)c1ccco1,-4.6%,
O=C(O)CCSCCC(=O)O,13.2%,
Cc1ccc(C(=O)O)cc1,8.21%,
O=C1NCCN1,0.439%,
Cc1c(C2(c3cc(Br)c(O)c(Br)c3C)OS(=O)(=O)c3ccccc32)cc(Br)c(O)c1Br,,52.9 µM (active)
COc1cc(C(C)C)ccc1C,-11.5% [at 18.9 µM],
C=C(C)C1CC=C(C)C(OC(C)=O)C1 (stereo unspecified),,inactive
CC1(C)Oc2ccc(C#N)cc2[C@@H](N2CCCC2=O)[C@@H]1O,-9.75% [at 42.5 µM],
